Test results reported in PubChem BioAssay (Tox21).
Where “and” joins values, the source holds several entries; their conditions need not be identical. Equal values may be shown once. Records with an inconclusive call do not appear. A call without a number means that no potency is given here. Where a structure was tested more than once in an assay, its records may differ in their call. Calls of active or inactive are those of the source. Unless noted, calls come from the whole dose curve; as a rule, active = well fitted curve in the direction sought with a large enough effect in the repeat runs; inconclusive = weak or mixed curves; inactive = no such curve, though single readings can be large; an effect the other way counts as inactive or inconclusive.

Columns and labels:
[1] = biological target: Thyrotropin-releasing hormone receptor (Homo sapiens) (UniProt P34981); test: qHTS assay to identify small molecule agonists of the thyrotropin-releasing hormone receptor (TRHR) signaling pathway (AID 1346891; calls by dose curve;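 note: HEK293 cells expressing TRHR with calcium dye readout; series mostly up to about 58 µM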)
Thyrotropin-releasing hormone receptor (Homo sapiens), sequence (P34981 whole entry, looked up): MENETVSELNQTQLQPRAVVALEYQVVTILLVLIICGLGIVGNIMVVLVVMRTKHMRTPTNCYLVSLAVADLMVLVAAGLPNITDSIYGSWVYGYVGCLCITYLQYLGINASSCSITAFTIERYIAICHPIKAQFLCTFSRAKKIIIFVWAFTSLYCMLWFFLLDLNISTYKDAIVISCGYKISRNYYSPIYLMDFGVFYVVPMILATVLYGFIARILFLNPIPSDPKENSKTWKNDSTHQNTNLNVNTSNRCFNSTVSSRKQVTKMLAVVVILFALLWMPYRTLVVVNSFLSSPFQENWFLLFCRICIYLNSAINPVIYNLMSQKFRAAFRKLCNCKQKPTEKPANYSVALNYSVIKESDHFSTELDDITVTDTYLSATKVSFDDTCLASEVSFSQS
How it was run: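 Agonist-mode calcium mobilisation screen: TRHR-transfected HEK293 cells cultured overnight (18 h), dye-loaded for 2 h at 37 °C, exposed to compounds, and monitored by fluorescence for 3 min.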

[2] = Human pregnane X receptor (PXR) small molecule agonists, qHTS cell viability counter screen (AID 1346977); note: nearly all actives have a fitted effect of over 50% in size; note: potency is the fitted concentration of half-maximal effect
How it was run: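 Measures live-cell protease fluorescence (CellTiter-Fluor) in PXR-Luc HepG2 cells treated 24hr with compounds at 37C. Cells had 5hr to attach before pin transfer of DMSO solutions.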

[3] = Caspase-3/7 induction in HepG2 cells by small molecules, qHTS assay (AID 1346978); note: nearly all actives have a fitted effect of over 15% in size
How it was run: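 Wild-type HepG2 cells (2,000/well) were settled 5 h at 37 C, 5% CO2, then exposed to compounds in DMSO for 17 h. Caspase-3/7 activity was read by luminescence 30 min after adding Caspase-Glo 3/7 reagent at room temperature.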

[4] = Caspase-3/7 induction in CHO-K1 cells by small molecules, qHTS cell viability counter screen (AID 1346979); note: nearly all actives have a fitted effect of over 35% in size; note: potency is the fitted concentration of half-maximal effect
How it was run: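 In the same wells as the caspase read, viability of compound-treated wild-type CHO-K1 cells was assessed using CellTiter-Fluor, added after 16hr at 37C and measured by fluorescence following 1hr further incubation.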

[5] = Caspase-3/7 induction in CHO-K1 cells by small molecules, qHTS assay (AID 1346980); note: nearly all actives have a fitted effect of over 15% in size
How it was run: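 Wild-type cells were seeded at 1,500 per well and settled 5 hr at 37 C, 5% CO2, then exposed to DMSO-dissolved compounds for 17 hr. Caspase-Glo 3/7 reagent was added, and luminescence was read after 30min at room temperature.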

[6] = Caspase-3/7 induction in HepG2 cells by small molecules, qHTS cell viability counter screen (AID 1346981); note: nearly all actives have a fitted effect of over 30% in size; note: potency is the fitted concentration of half-maximal effect
How it was run: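 In this quantitative HTS counter screen, compounds delivered in DMSO were left on unmodified HepG2 cells for 16 hr at 37 C. Viability was then determined fluorometrically with CellTiter-Fluor, in parallel with caspase-3/7 induction in the same wells.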

[7] = biological target: Nuclear receptor subfamily 1 group I member 2 (Rattus norvegicus) (UniProt Q9R1A7); test: Rat pregnane X receptor (rPXR) activation by small molecules, qHTS assay (AID 1346983); details: rPXR luciferase reporter cells, One-Glo luminescence, 24 h; stronger effect = higher value; note: nearly all actives have a fitted effect of over 20% in size
Nuclear receptor subfamily 1 group I member 2 (Rattus norvegicus), sequence (Q9R1A7 whole entry, looked up): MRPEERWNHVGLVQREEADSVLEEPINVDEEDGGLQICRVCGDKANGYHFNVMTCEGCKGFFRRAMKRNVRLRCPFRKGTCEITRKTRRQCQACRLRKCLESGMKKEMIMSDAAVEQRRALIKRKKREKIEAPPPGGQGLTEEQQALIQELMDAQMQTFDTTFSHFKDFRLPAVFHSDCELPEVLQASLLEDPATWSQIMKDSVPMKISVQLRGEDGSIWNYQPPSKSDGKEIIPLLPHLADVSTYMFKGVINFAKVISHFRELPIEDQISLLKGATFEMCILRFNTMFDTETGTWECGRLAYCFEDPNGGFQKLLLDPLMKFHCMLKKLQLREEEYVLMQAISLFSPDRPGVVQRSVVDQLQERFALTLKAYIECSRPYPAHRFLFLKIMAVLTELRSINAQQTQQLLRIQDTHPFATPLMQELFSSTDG
How it was run: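 Cell-based rPXR luciferase reporter assay, 2,000 cells per well, rested 5hr at 37 C before compound addition in DMSO, then 24 hr at 37 C. One-Glo reagent was added and luminescence read after 30 min at room temperature.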

[8] = biological target: Cytochrome P450 2D6 (Homo sapiens) (UniProt P10635); test: Cytochrome P450 Family 2 Subfamily D Member 6 (CYP2D6) small molecule antagonists: luciferase reporter qHTS assay (AID 1671196); note: nearly all actives have a fitted effect of over 50% in size; note: potency is the fitted concentration of half-maximal effect
Cytochrome P450 2D6 (Homo sapiens), sequence (P10635 whole entry, looked up): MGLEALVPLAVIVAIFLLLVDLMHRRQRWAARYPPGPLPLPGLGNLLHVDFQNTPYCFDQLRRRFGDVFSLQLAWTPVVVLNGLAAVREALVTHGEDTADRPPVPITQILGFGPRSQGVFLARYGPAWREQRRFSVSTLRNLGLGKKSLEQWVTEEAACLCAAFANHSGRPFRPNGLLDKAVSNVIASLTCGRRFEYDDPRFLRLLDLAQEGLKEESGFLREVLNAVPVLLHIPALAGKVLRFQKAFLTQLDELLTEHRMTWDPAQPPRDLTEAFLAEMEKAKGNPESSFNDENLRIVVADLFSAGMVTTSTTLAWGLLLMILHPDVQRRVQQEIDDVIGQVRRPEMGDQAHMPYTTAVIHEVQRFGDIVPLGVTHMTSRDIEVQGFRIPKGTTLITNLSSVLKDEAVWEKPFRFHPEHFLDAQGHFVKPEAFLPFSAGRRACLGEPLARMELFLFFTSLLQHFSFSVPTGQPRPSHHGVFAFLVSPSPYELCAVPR
How it was run: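 Test chemicals meet CYP2D6 plus proluciferin substrate (10 min, RT); NADPH regenerating solution then drives turnover for 1 h. Detection reagent halts the reaction; luminescence measured after 20 min.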

[9] = biological target: Cytochrome P450 2C9 (Homo sapiens) (UniProt P11712); test: Cytochrome P450 Family 2 Subfamily C Member 9 (CYP2C9) small molecule antagonists: luciferase reporter qHTS assay (AID 1671198); note: nearly all actives have a fitted effect of over 50% in size; note: potency is the fitted concentration of half-maximal effect
Cytochrome P450 2C9 (Homo sapiens), sequence (P11712 whole entry, looked up): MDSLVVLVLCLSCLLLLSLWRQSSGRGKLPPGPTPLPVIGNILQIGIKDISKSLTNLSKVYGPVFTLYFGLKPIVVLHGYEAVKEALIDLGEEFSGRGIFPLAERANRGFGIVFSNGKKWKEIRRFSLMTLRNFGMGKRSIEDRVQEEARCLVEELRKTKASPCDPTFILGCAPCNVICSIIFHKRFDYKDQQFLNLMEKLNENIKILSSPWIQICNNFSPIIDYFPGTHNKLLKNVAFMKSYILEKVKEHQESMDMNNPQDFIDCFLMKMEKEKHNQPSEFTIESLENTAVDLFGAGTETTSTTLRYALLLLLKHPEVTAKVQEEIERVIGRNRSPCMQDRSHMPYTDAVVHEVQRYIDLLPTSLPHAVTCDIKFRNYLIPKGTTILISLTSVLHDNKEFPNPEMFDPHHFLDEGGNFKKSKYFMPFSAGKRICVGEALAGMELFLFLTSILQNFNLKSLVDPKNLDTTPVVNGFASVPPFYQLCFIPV
How it was run: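 CYP2C9 activity was measured with a P450-Glo proluciferin substrate. Enzyme–substrate mix was held with compound for 10 min at room temperature, then NADPH regeneration solution was added for 1 h at 37C. Luciferin product was read as luminescence.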

[10] = biological target: Voltage-gated inwardly rectifying potassium channel KCNH2 (Homo sapiens) (UniProt Q12809); test: Human Ether-a-go-go-Related Gene (hERG) channel small molecule antagonists: fluorescence cell-based qHTS assay (AID 1671200);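 note: hERG-expressing U2OS cells given a thallium stimulus after FluxOR II dye loading; series mostly up to about 77 µM; nearly all actives have a fitted effect of over 50% in size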
Voltage-gated inwardly rectifying potassium channel KCNH2 (Homo sapiens), sequence (Q12809 whole entry, looked up): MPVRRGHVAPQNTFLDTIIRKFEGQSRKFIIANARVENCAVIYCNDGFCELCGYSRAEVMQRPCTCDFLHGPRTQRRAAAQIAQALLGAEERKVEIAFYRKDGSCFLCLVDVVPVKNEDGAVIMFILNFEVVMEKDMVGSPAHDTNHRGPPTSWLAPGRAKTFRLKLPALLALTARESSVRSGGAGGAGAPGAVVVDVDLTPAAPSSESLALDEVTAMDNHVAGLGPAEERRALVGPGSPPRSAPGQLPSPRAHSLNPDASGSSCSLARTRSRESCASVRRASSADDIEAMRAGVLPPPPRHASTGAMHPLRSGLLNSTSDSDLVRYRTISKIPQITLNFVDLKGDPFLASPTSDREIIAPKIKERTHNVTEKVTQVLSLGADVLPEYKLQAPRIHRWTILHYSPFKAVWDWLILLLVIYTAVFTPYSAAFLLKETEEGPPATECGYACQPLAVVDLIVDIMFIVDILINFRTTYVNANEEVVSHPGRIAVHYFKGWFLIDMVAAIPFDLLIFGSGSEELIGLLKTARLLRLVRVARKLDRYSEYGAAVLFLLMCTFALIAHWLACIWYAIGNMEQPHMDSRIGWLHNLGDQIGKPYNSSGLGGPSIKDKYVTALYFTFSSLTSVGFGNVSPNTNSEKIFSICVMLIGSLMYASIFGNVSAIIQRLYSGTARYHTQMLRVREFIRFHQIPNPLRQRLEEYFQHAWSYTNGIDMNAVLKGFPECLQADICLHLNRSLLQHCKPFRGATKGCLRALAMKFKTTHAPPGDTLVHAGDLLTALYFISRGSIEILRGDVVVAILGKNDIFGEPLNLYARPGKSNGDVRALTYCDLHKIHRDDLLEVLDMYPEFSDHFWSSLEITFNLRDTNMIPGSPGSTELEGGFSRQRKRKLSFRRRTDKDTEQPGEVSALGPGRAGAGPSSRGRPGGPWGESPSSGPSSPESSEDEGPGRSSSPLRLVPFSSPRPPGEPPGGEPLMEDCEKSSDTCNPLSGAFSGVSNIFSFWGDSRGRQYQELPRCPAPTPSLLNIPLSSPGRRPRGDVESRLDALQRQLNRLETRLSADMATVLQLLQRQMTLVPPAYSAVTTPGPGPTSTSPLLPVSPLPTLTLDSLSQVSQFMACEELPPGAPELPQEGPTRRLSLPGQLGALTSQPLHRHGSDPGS
How it was run: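 Quantitative HTS in hERG-U2OS cells: thallium entry through the channel reports activity, read as continuous 480/540 nm fluorescence over 2 min after stimulus addition.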

[11] = biological target: Nuclear receptor subfamily 1 group I member 2 (Homo sapiens) (UniProt O75469); test: Human pregnane X receptor (PXR) small molecule agonists, qHTS assay (AID 1346982); note: nearly all actives have a fitted effect of over 35% in size; note: potency is the fitted concentration of half-maximal effect
Nuclear receptor subfamily 1 group I member 2 (Homo sapiens), sequence (O75469 whole entry, looked up): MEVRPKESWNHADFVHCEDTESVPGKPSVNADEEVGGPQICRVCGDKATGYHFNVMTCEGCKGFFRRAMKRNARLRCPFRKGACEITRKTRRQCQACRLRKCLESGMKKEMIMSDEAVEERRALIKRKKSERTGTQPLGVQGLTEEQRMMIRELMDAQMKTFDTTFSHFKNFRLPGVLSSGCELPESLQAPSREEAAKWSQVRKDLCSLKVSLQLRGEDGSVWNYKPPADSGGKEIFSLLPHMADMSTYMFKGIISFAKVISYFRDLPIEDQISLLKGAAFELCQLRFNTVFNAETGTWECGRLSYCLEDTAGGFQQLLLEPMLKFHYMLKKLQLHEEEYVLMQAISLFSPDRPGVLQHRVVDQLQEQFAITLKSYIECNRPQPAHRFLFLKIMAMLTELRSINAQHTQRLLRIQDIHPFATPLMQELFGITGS
How it was run: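 Reporter HepG2 cells expressing PXR-Luc are cultured in charcoal-stripped FBS (5%), treated with compounds for 24 hr at 37 C, and assayed by ONE-Glo luminescence after 30 min at room temperature.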

[12] = biological target: Cytochrome P450 1A2 (Homo sapiens) (UniProt P05177); test: Cytochrome P450 Family 1 Subfamily A Member 2 (CYP1A2) small molecule antagonists: luciferase reporter qHTS assay (AID 1671199); note: nearly all actives have a fitted effect of over 50% in size; note: potency is the fitted concentration of half-maximal effect
Cytochrome P450 1A2 (Homo sapiens), sequence (P05177 whole entry, looked up): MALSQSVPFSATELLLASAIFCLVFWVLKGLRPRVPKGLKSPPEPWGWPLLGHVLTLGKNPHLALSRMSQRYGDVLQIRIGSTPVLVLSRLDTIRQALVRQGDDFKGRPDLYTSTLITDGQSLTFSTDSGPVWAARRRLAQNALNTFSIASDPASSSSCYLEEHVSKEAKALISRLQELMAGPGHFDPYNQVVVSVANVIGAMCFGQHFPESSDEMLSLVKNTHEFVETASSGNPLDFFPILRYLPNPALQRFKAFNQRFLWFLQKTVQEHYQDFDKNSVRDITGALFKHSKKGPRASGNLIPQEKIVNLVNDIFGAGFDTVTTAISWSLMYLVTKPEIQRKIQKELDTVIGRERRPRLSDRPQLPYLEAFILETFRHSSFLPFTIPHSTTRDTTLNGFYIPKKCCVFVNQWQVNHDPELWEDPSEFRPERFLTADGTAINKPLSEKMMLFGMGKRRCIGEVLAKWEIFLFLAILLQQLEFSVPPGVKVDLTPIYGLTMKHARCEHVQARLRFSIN
How it was run: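 Steps: enzyme-substrate mix dispensed; test compounds and furafylline control pinned in; 10 min room temperature; NADPH regeneration solution added, 1 h; reaction stopped with luciferin detection reagent; luminescence read after 20 min.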

[13] = biological target: Cytochrome P450 3A4 (Homo sapiens) (UniProt P08684); test: Cytochrome P450 Family 3 Subfamily A Member 4 (CYP3A4) small molecule antagonists: luciferase reporter qHTS assay (AID 1671201)
Cytochrome P450 3A4 (Homo sapiens), sequence (P08684 whole entry, looked up): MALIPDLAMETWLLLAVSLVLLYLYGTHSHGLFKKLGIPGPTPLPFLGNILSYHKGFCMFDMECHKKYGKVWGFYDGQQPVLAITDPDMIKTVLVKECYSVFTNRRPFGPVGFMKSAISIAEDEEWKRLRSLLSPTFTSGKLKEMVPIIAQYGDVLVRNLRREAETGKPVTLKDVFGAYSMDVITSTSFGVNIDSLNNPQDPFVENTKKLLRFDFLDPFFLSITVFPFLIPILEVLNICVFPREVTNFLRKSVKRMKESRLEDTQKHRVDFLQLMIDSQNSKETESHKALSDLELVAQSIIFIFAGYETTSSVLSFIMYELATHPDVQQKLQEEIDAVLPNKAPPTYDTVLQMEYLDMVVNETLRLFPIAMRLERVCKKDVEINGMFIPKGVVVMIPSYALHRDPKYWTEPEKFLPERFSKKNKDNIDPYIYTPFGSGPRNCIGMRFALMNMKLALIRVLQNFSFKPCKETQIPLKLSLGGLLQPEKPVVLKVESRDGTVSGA
How it was run: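 Inhibition of CYP3A4 is measured as loss of light: the enzyme converts a proluciferin substrate to luciferin, detected luminescently. Reaction ran 1 h at room temperature with NADPH regeneration after a 10 min compound preincubation.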

[14] = biological target: Nuclear receptor subfamily 1 group I member 2 (Homo sapiens) (UniProt O75469); test: CYP3A4 induction through human pregnane X receptor (PXR) by small molecules, qHTS assay (AID 1346984); note: nearly all actives have a fitted effect of over 40% in size
How it was run: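 Induction measured in HepG2-based DPX-2 cells co-expressing human PXR and a CYP3A4 promoter-driven luciferase. After a 24-hour compound exposure, cells received CYP3A4 luciferin substrate at 3uM final for 3 hours, and light output was then recorded.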

[15] = biological target: Nuclear receptor subfamily 1 group I member 2 (Homo sapiens) (UniProt O75469); test: Human pregnane X receptor (PXR) activation by small molecules, qHTS assay (AID 1346985); note: nearly all actives have a fitted effect of over 40% in size
How it was run: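 DPX-2 cells (HepG2 co-transfected with a PXR response element and a CYP3A4-promoter luciferase construct) were seeded at 2,000 per well, rested 5 hr at 37C, then exposed to DMSO-dissolved compounds for 24 hr. Activation was read as luciferase luminescence.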

[16] = biological target: Cytochrome P450 2C19 (Homo sapiens) (UniProt P33261); test: Cytochrome P450 Family 2 Subfamily C Member 19 (CYP2C19) small molecule antagonists: luciferase reporter qHTS assay (AID 1671197); note: nearly all actives have a fitted effect of over 65% in size; note: potency is the fitted concentration of half-maximal effect
Cytochrome P450 2C19 (Homo sapiens), sequence (P33261 whole entry, looked up): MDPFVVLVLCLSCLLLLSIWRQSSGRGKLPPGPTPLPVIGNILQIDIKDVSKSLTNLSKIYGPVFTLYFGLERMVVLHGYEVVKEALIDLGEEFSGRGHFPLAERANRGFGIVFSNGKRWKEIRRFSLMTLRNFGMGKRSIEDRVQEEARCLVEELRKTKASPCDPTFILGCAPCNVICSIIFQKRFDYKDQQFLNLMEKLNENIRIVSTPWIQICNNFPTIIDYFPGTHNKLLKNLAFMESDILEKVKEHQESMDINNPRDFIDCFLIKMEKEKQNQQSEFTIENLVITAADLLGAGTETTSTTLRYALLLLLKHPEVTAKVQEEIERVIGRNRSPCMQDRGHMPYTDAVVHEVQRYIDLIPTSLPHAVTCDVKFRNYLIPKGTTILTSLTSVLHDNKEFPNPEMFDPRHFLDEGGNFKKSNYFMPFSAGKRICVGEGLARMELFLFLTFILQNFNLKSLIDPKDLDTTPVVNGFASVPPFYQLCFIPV
How it was run: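 First, compounds are pinned into enzyme-substrate mix and held 10 min at room temperature. Second, NADPH regeneration solution is added and plates incubate 1 h at 37C. Third, detection reagent is added and luminescence read after 20 min.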

Compound	outcome [1]	Potency [2]	Potency [3]	Potency [4]	outcome [5]	Potency [6]	max activation [7]	Potency [8]	Potency [9]	outcome [10]	Potency [11]	Potency [12]	Potency [13]	outcome [14]	Potency [15]	Potency [16]
NC(=O)NC1NC(=O)NC1=O (stereo unspecified)	inactive	inactive	inactive	inactive	inactive	inactive	-1.54% (inactive)	35.2 µM (active) and inactive	inactive	inactive	–	–	–	–	–	–
Cc1ccc(C)c(OCCCC(C)(C)C(=O)O)c1	–	inactive	inactive	inactive	inactive	inactive	–	inactive	31.9 µM (active) and 35.6 µM (active) and 17.4 µM (active)	inactive	inactive	71 µM (active) and inactive	inactive	–	–	–
CNC[C@H](O)c1cccc(O)c1	–	inactive	inactive	inactive	inactive	inactive	-0.862% (inactive)	–	–	inactive	–	–	–	–	–	–
CC(C)(Oc1ccc(C2CC2(Cl)Cl)cc1)C(=O)O (stereo unspecified)	–	inactive	inactive	inactive	inactive	inactive	-3.49% (inactive)	inactive	30.5 µM (active) and 22.4 µM (active) and 15.5 µM (active)	inactive	inactive	inactive	inactive	inactive	inactive	inactive
COc1ccc2[nH]cc(CCNC(C)=O)c2c1	inactive	inactive	inactive	inactive	inactive	inactive	–	–	32.2 µM (active) and 35.6 µM (active)	inactive	62.1 µM (active)	–	inactive	–	–	–
CCCNC(=O)NS(=O)(=O)c1ccc(Cl)cc1	–	inactive	inactive	inactive	inactive	inactive	–	inactive	39.7 µM (active) and 35.6 µM (active)	inactive	inactive	inactive and 15.5 µM (active)	inactive	–	–	–
O=c1ccc2ccccc2o1	–	inactive	inactive	inactive	inactive	inactive	–	inactive	inactive	inactive	inactive	36.3 µM (active) and 31.7 µM (active) and inactive	inactive	inactive	inactive	inactive
CCCC(O)C(CC)CO (stereo unspecified)	–	inactive	inactive	inactive	inactive	inactive	-6.82% (inactive)	inactive	inactive	inactive	inactive	inactive	inactive	inactive	inactive	–
CCCN(CCC)S(=O)(=O)c1ccc(C(=O)O)cc1	inactive	inactive	inactive	inactive	inactive	inactive	–	inactive	inactive	inactive	–	inactive	–	–	–	inactive
OC(Cn1cncn1)(Cn1cncn1)c1ccc(F)cc1F	–	inactive	–	inactive	inactive	inactive	-1.17% (inactive)	22.7 µM (active) and inactive	–	inactive	inactive	inactive	–	inactive	inactive	–
O=C(O)c1cc(N=Nc2ccc(S(=O)(=O)Nc3ccccn3)cc2)ccc1O	–	39.8 µM (active)	inactive	34.5 µM (active) and 54.5 µM (active) and 26.6 µM (active)	inactive	27.4 µM (active) and 48.6 µM (active) and 23.7 µM (active)	-4.4% (inactive)	inactive	14.2 µM (active) and 17.8 µM (active) and 8.71 µM (active)	inactive	inactive	inactive	inactive	inactive	inactive	56.6 µM (active) and inactive
NNC(=O)c1ccncc1	–	inactive	inactive	inactive	inactive	inactive	–	40 µM (active) and inactive	35.7 µM (active) and 13.3 µM (active)	inactive	inactive	40 µM (active) and 26.5 µM (active) and 27.5 µM (active)	–	–	–	15.9 µM (active) and 2.97 µM (active) and 17.4 µM (active)
NS(=O)(=O)c1cc(C(=O)O)c(NCc2ccco2)cc1Cl	inactive	inactive	–	inactive	inactive	inactive	–	–	–	–	inactive	–	–	–	–	–
O=NO	–	inactive	inactive	inactive	inactive	inactive	–	–	–	inactive	–	–	–	–	–	–
O=C(O)C(=O)O	–	inactive	inactive	inactive	inactive	inactive	–	inactive	inactive	inactive	inactive	inactive	inactive	–	–	–
NC(N)=O	–	14.1 µM (active) and inactive	inactive	5.15 µM (active) and inactive	inactive	inactive	-2.71% (inactive)	inactive	inactive	inactive	9.16 µM (active) and inactive	inactive	inactive	inactive	inactive	–
Nc1ccc(C(=O)O)cc1	–	inactive	inactive	inactive	inactive	inactive	-4.61% (inactive)	inactive	inactive	inactive	inactive	inactive	inactive	inactive	inactive	–
Cc1cn([C@H]2C[C@H](N=[N+]=[N-])[C@@H](CO)O2)c(=O)[nH]c1=O	–	70.8 µM (active) and inactive	inactive	15.8 µM (active) and inactive	inactive	inactive	-3.59% (inactive)	inactive	63.3 µM (active) and inactive	inactive	inactive	inactive	inactive	inactive	inactive	41.1 µM (active) and 39.9 µM (active) and inactive
